# Data taken from PubChem BioAssay (NCATS).
# Several values for one entry are separate records, joined by “and”; a condition that tells them apart may be missing. Equal entries are not always repeated. Results filed as inconclusive are left out. Entries that show only a call come without a potency. Activity calls are given as the source filed them. Unless noted, calls come from the whole dose curve.
# Assays:
# [1] = target: Alpha-galactosidase (Coffea arabica) (UniProt Q42656); assay: Counterscreen for Glucocerebrosidase Inhibitors: qHTS Assay for Coffee Bean alpha-Galactosidase at pH 4.5 (AID 957; active = well fitted curve in the direction sought with a large enough effect; an effect the other way counts as inactive or inconclusive)
# Chain of Alpha-galactosidase (Coffea arabica) (Q42656 whole entry, looked up): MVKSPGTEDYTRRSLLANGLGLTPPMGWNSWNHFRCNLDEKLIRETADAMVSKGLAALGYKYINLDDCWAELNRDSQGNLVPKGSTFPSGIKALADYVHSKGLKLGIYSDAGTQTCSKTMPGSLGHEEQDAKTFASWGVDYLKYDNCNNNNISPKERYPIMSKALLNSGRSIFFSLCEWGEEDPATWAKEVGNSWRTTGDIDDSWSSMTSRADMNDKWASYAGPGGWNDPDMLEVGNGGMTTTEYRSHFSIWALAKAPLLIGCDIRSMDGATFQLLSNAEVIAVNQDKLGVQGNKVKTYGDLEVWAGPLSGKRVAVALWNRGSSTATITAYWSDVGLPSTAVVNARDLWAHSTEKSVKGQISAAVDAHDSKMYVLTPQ
# Outline: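 Enzyme is added first (2 nM final), then compounds titrated from 0.7 nM to 77 uM, then 80 uM 4-methylumbelliferyl alpha-D-galactopyranoside; after 20 min at room temperature a pH 10 NaOH/glycine stop precedes fluorescence reading at 365/440 nm.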
# [2] = target: Alpha-galactosidase (Coffea arabica) (UniProt Q42656); assay: Counterscreen for Glucocerebrosidase Inhibitors: qHTS Assay for Coffee Bean alpha-Galactosidase at pH 5.9 (AID 998; active = well fitted curve in the direction sought with a large enough effect; an effect the other way counts as inactive or inconclusive)
# Outline: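 In 50 mM citric acid pH 5.9 with 0.005% Tween-20, coffee bean enzyme hydrolyses 80 uM 4-MU alpha-D-galactopyranoside over 20 min at RT. Activity is normalized to controls; AC50 comes from Hill-modelled concentration-response data.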
# [3] = Validation screen for inhibitors of Lassa infection (AID 463096)
# [4] = Inducers of the Endoplasmic Reticulum Stress Response (ERSR) in human glioma: Validation (AID 504836; active = well fitted curve in the direction sought with a large enough effect; an effect the other way counts as inactive or inconclusive)
# Outline: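 Stably transfected U87-MG human glioma cells carrying a GRP78-based luminescent sensor were seeded at 1000 cells/well, pin-dosed with compounds and incubated 16 h. Luciferase reagent was then added, and end-point luminescence was read after 10 min at room temperature.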
# [5] = qHTS for Inhibitors of the Functional Ribonucleoprotein Complex (vRNP) of Lassa (LASV) Arenavirus: LASV Primary Screen - GLuc reporter signal (AID 1347082; calls by dose curve; tested in HEK293 reporter line; note: nearly all actives have a fitted effect of over 60% in size; note: potency is the fitted concentration of half-maximal effect)
# [6] = qHTS for Inhibitors of the Functional Ribonucleoprotein Complex (vRNP) of Lassa (LASV) Arenavirus: Viability assay - alamar blue signal for LASV Primary Screen (AID 1347083; calls by dose curve; tested in HEK293 reporter line; note: nearly all actives have a fitted effect of over 80% in size; note: potency is the fitted concentration of half-maximal effect)
# [7] = qHTS for Inhibitors of the Functional Ribonucleoprotein Complex (vRNP) of Lymphocytic Choriomeningitis Arenaviruses (LCMV): Viability assay - alamar blue signal for LCMV Primary Screen (AID 1347085; calls by dose curve; tested in HEK293 reporter line; note: nearly all actives have a fitted effect of over 80% in size; note: potency is the fitted concentration of half-maximal effect)
# [8] = target: Nucleoprotein (Lymphocytic choriomeningitis virus (strain Armstrong)) (UniProt P09992); assay: qHTS for Inhibitors of the Functional Ribonucleoprotein Complex (vRNP) of Lymphocytic Choriomeningitis Arenaviruses (LCMV): LCMV Primary Screen - GLuc reporter signal (AID 1347086); note: nearly all actives have a fitted effect of over 70% in size; note: potency is the fitted concentration of half-maximal effect
# Chain of Nucleoprotein (Lymphocytic choriomeningitis virus (strain Armstrong)) (P09992 whole entry, looked up): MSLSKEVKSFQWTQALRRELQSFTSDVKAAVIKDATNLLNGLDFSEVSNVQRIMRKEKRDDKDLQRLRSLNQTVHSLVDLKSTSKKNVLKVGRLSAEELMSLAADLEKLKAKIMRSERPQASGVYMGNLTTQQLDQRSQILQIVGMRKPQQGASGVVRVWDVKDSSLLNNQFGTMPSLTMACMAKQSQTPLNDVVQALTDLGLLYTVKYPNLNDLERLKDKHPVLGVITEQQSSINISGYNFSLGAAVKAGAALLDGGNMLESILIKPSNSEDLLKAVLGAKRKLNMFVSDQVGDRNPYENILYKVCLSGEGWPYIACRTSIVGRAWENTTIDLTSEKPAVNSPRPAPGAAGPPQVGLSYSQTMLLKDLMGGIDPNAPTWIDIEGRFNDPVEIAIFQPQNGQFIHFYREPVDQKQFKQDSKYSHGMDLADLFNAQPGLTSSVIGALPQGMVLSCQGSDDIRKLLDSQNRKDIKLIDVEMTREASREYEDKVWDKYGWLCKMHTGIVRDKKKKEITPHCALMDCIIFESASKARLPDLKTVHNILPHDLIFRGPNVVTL
# [9] = Primary qHTS for small molecule stabilizers of the endoplasmic reticulum resident proteome: Secreted ER Calcium Modulated Protein (SERCaMP) assay (AID 1508630; active = well fitted curve in the direction sought with a large enough effect; an effect the other way counts as inactive or inconclusive)
# Outline: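 The SH-SY5Y reporter protocol was run at 3 concentrations up to 38.3 uM (primary) or 11 concentrations (follow-up): 16 h compound, 100 nM thapsigargin for 4 h, then extracellular luciferase luminescence.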
# [10] = Cytotoxicity counterscreen for inhibitors of SARS-CoV-2 cell entry (AID 1645845); note: nearly all actives have a fitted effect of over 50% in size
# Outline: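 After a 15 min room-temperature ATPLite 1step step, luminescence reflected ATP remaining in HEK293-ACE2 cells exposed to compound for 1 h plus 48 h at 37 C, with percent activity set by cell and no-cell controls.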
# [11] = Primary qHTS for inhibitors of MERS-S pseudo-typed particle cell entry (AID 1479149); note: nearly all actives have a fitted effect of over 60% in size; note: potency is the fitted concentration of half-maximal effect
# [12] = Primary qHTS for Vero E6 cytotoxicity: counterscreen for inhibitors of SARS-S pseudo-typed particle cell entry (AID 1479150); conditions: outcome: dose series up to 57.1 µM unless noted
# [13] = Confirmatory qHTS to identify inhibitors of SARS-CoV-2 cell entry (AID 1645844); note: potency is the fitted concentration of half-maximal effect; nearly all actives have a fitted effect of over 45% in size
# Outline: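 Using stable human ACE2 Expi293F cells, compounds preincubated 1 hr before spike pseudoparticle infection; luciferase signal after 48 hr at 37C, 5% CO2, normalised to spike PP and no-fusion-protein PP wells.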
# [14] = VSVG counterscreen qHTS to identify inhibitors of SARS-CoV-2 cell entry (AID 1645847); note: potency is the fitted concentration of half-maximal effect; nearly all actives have a fitted effect of over 65% in size
# Outline: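 Expi293F/hACE2 cells, overnight plating; cpd 1 h, 37C/5% CO2; + VSV-G PP (MLV pseudotyping), 48 h; supernatant removed, Bright-Glo luciferase read. Norm: VSV-G PP and bald PP wells.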
# [15] = Primary qHTS for Huh7 cytotoxicity: counterscreen for inhibitors of MERS-S pseudotyped particle cell entry (AID 1479147); conditions: outcome: dose series up to 57.1 µM unless noted
# [16] = Primary qHTS to identify inhibitors of SARS-CoV-2 cell entry (AID 1645846); conditions: activity change, negative = inhibition: at 57.1 µM (top of the series) unless noted; note: nearly all actives have a fitted effect of over 45% in size
# Outline: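 HEK293-ACE2 (Expi293F, stable hACE2), 1500 cells/well, o/n 37C; cpd 23 nL pin, 1 h; MLV-PP w/ SARS-CoV-2-S (Wuhan-Hu-1, Δ19 C-term); 48 h 37C; Bright-Glo luminescence; normalized vs S-PP and bald PP.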
smiles,measurement,setting,value
O=S(=O)(c1cccc2c(Cl)cccc12)N1CCCNCC1,outcome,[1],inactive
same,outcome,[2],inactive
same,Potency,[3],inactive
same,outcome,[4],inactive
same,Potency,[5],inactive
same,Potency,[6],inactive
same,Potency,[7],inactive
same,Potency,[8],inactive
C1CC[C@H]([C@@]23C[C@H](C[C@H]4CCCN[C@H]42)[C@@H]2CCCCN2C3)NC1,Potency,[5],inactive
same,Potency,[6],inactive
same,Potency,[7],inactive
same,Potency,[8],inactive
same,Potency,[9],inactive
Cc1ccc(C(=O)Nc2cccc(C(F)(F)F)c2)cc1Nc1nc(-c2cccnc2)nc2c1cnn2C,Potency,[5],inactive
same,Potency,[6],inactive
same,Potency,[7],inactive
same,Potency,[8],inactive
same,Potency,[10],inactive
Cc1c(-c2ccc(O)cc2)n(Cc2ccc(OCCN3CCCCCC3)cc2)c2ccc(O)cc12,Potency,[5],inactive
same,Potency,[6],inactive
same,Potency,[7],inactive
same,Potency,[8],inactive
same,Potency,[11],10 µM (active)
same,outcome,[12],inactive
same,Potency,[13],15.2 µM (active)
same,Potency,[10],inactive
same,Potency,[14],27.1 µM (active)
O=C1c2c(O)cccc2[C@@H]([C@@H]2O[C@H](CO)[C@@H](O)[C@H](O)[C@H]2O)c2cc(CO)cc(O)c21,Potency,[5],inactive
same,Potency,[6],inactive
same,Potency,[7],inactive
same,Potency,[8],inactive
same,outcome,[15],inactive
same,Potency,[11],inactive
same,outcome,[12],inactive
same,Potency,[10],inactive
same,"activity change, negative = inhibition",[16],-0.84%
CN(C/C=C/c1ccccc1)Cc1cccc2ccccc12,Potency,[5],inactive
same,Potency,[6],inactive
same,Potency,[7],inactive
same,Potency,[8],inactive
same,outcome,[15],inactive
same,outcome,[12],inactive
same,Potency,[10],inactive
NC(N)=NCc1cccc(I)c1,outcome,[1],inactive
same,outcome,[2],inactive
same,Potency,[3],inactive
same,outcome,[4],inactive
same,Potency,[5],inactive
same,Potency,[6],inactive
same,Potency,[7],inactive
same,Potency,[8],inactive
same,outcome,[15],inactive
same,Potency,[11],inactive
same,outcome,[12],inactive
same,Potency,[10],inactive
CO[C@H]1[C@@H](O)[C@H](N)[C@@H](O[C@H]2O[C@H]([C@H](C)N)CC[C@H]2N)[C@H](O)[C@@H]1N(C)C(=O)CN,Potency,[5],inactive
same,Potency,[6],inactive
same,Potency,[7],inactive
same,Potency,[8],inactive
same,outcome,[15],inactive
same,Potency,[11],inactive
same,outcome,[12],inactive
same,Potency,[10],inactive
same,"activity change, negative = inhibition",[16],-5.5%
O=C1CCCC(=O)C1C(=O)c1ccc(C(F)(F)F)cc1[N+](=O)[O-],Potency,[5],inactive
same,Potency,[6],inactive
same,Potency,[7],inactive
same,Potency,[8],inactive
same,outcome,[15],inactive
same,Potency,[11],inactive
same,outcome,[12],inactive
same,Potency,[10],inactive
same,Potency,[16],inactive
CC(=O)O[C@H]1Cc2ccccc2N(C(N)=O)c2ccccc21,outcome,[4],inactive
same,Potency,[5],inactive
same,Potency,[6],inactive
same,Potency,[7],inactive
same,Potency,[8],inactive
same,outcome,[15],inactive
same,Potency,[11],inactive
same,outcome,[12],inactive
same,Potency,[10],inactive
same,"activity change, negative = inhibition",[16],-29.9%
CC(C)COC(=O)OCN1C(=O)CN(CCN2CC(=O)N(COC(=O)OCC(C)C)C(=O)C2)CC1=O,outcome,[1],inactive
same,outcome,[2],inactive
same,Potency,[3],inactive
same,outcome,[4],inactive
same,Potency,[5],inactive
same,Potency,[6],inactive
same,Potency,[7],inactive
same,Potency,[8],inactive
same,outcome,[15],inactive
same,Potency,[11],inactive
same,outcome,[12],inactive
same,Potency,[10],inactive
same,"activity change, negative = inhibition",[16],-21.8%
CC1(C)OC1COc1c2occc2cc2ccc(=O)oc12 (stereo not drawn),Potency,[5],inactive
same,Potency,[6],inactive
same,Potency,[7],inactive
same,Potency,[8],inactive
same,Potency,[9],inactive
CC(=O)[C@H]1CC[C@H]2[C@@H]3CCC4=CC(=O)CC[C@]4(C)[C@H]3CC[C@]12C,outcome,[1],inactive
same,outcome,[2],inactive
same,Potency,[3],inactive
same,outcome,[4],inactive
same,Potency,[5],inactive
same,Potency,[6],inactive
same,Potency,[7],inactive
same,Potency,[8],inactive
same,outcome,[15],inactive
same,outcome,[12],inactive
same,Potency,[13],24.1 µM (active)
same,Potency,[14],17.1 µM (active)
Cc1ccc(NC(=O)C2(c3ccc4c(c3)OC(F)(F)O4)CC2)nc1-c1cccc(C(=O)O)c1,Potency,[5],0.0385 µM (active)
same,Potency,[6],0.0432 µM (active)
same,Potency,[7],0.0685 µM (active)
same,Potency,[8],0.0217 µM (active)
same,outcome,[15],inactive
same,Potency,[11],inactive
same,outcome,[12],inactive
same,Potency,[10],inactive
same,Potency,[16],inactive
same,"activity change, negative = inhibition",[16],-24.6%
C[C@H]1COc2c(N3CCN(C)CC3)c(F)cc3c(=O)c(C(=O)O)cn1c23,Potency,[5],inactive
same,Potency,[6],inactive
same,Potency,[7],inactive
same,Potency,[8],inactive
same,outcome,[15],inactive
same,Potency,[11],inactive
same,outcome,[12],inactive
same,"activity change, negative = inhibition",[16],-10.7% and -28.1%
COc1ccc(CCN(C)CCCC(C#N)(c2ccc(OC)c(OC)c2)C(C)C)cc1OC (stereo not drawn),outcome,[3],inactive
same,Potency,[5],inactive
same,Potency,[6],inactive
same,Potency,[7],inactive
same,Potency,[8],inactive
same,outcome,[15],inactive
same,outcome,[12],inactive
C[N+]1(CCCCC[N+]2(C)CCCC2)CCCC1,outcome,[1],inactive
same,outcome,[2],inactive
same,Potency,[3],inactive
same,outcome,[4],inactive
same,Potency,[5],inactive
same,Potency,[6],inactive
same,Potency,[7],inactive
same,Potency,[8],inactive
same,outcome,[15],inactive
same,Potency,[11],inactive
same,outcome,[12],inactive
same,Potency,[10],inactive
CCN1C[C@]2(C)CC[C@H](OC)[C@@]34[C@H]1C1(OCO[C@@]15C[C@H](OC)C1C[C@]3(O)C5[C@H]1OC)[C@@H](O)[C@H]24,Potency,[5],inactive
same,Potency,[6],inactive
same,Potency,[7],inactive
same,Potency,[8],inactive
same,Potency,[9],inactive
CCCCC(C)(C)[C@H](O)C=C[C@H]1[C@H](O)CC(=O)[C@H]1CC=CCCCC(=O)O,Potency,[5],inactive
same,Potency,[6],inactive
same,Potency,[7],inactive
same,Potency,[8],inactive
same,Potency,[13],17.1 µM (active)
same,Potency,[10],inactive
same,"activity change, negative = inhibition",[16],-55.7%
same,Potency,[14],19.2 µM (active)
